In the library only some 19% were active in any assay of this set; here they are far more common.
TDP1 block: TDP1 (human) enzyme inhibition. hit rate 0.28% among 350,000. Q9NUW8. recombinant TDP1, AlphaScreen DNA substrate cleavage. AID 485290. Potency, µM (titrated, usually from 130 µM), for the others: at the highest dose activity change, negative = inhibition, actives largely listed as inhibitors; also: nearly all actives have a fitted effect of over 40% in size
Target sequence (Q9NUW8 whole entry, looked up): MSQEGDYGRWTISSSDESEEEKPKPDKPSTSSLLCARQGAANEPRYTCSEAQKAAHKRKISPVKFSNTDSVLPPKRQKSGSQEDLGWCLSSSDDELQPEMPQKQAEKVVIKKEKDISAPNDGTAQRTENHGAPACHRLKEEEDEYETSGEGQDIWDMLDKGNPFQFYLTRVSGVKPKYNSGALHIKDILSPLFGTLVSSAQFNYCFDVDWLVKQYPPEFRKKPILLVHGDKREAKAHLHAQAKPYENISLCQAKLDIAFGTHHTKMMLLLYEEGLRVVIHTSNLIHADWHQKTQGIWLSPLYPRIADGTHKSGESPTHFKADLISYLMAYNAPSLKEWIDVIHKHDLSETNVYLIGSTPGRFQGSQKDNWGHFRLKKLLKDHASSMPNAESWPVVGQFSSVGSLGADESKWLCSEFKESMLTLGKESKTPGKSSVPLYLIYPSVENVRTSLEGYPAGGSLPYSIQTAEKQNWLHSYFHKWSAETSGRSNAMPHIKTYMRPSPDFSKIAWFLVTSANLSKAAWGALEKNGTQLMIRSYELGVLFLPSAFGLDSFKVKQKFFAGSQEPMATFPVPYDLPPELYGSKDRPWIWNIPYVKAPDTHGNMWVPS
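Recombinant E. coli-expressed Tdp1 (1 nM) preincubated with compound 15 min at RT, then 5'-biotin/3'-phosphotyrosine-FITC DNA substrate (15 nM) added for 5 min. AlphaScreen beads (10 ug/ml) added, 10 min RT; tyrosine-FITC cleavage read as signal loss.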
TDP1 cell noCPT: qHTS for Inhibitors of human tyrosyl-DNA phosphodiesterase 1 (TDP1): qHTS in cells in absence of CPT; DT40 Tdp1-/- hTDP1 cells, no CPT, ATP luminescence, 48 h; Potency, µM (top dose mostly 46.2 µM), without a hit: at the top dose activity change, negative = growth inhibition, hits mostly inhibitors; AID 686978, 2013; hit rate 15% among 420,000; also: nearly all actives have a fitted effect of over 55% in size
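Stably hTDP1-transfected Tdp1-null chicken DT40 cells were treated with library compounds minus camptothecin and grown for at least 48 hr at 37 °C, after which cellular ATP was quantified by luminescence.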
VP16 counter: inhibits Gal4-VP16 luciferase reporter, ROR gamma counter-screen; Drosophila S2 Gal4-VP16 UAS-luciferase, luminescence, 20 h; Potency, µM (series often up to 53.6 µM), for inactives: top-dose activity, negative = inhibition, hits mostly inhibitors; hit rate 3.5% among 310,000; AID 2546;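 also: Gal4-VP16 expression switched on by copper sulfate through the metallothionein promoter; nearly all actives have a fitted effect of over 50% in size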
TDP1 cell CPT: growth inhibition of DT40 Tdp1-/-;hTDP1 cells with camptothecin (screen for TDP1 inhibitors); chicken DT40 Tdp1-/-;hTDP1 cells + 20 nM CPT, ATP luminescence, 48 h; Potency, µM (series often up to 46.2 µM), without a hit: top-dose activity change, negative = growth inhibition, most hits filed as inhibitors; hit rate 12% among 420,000; AID 686979; also: nearly all actives have a fitted effect of over 55% in size
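Chicken DT40 Tdp1-/- cells complemented with human TDP1, 400 cells/well, exposed to compounds plus 20 nM camptothecin for at least 48 h at 37 C; viability read as ATP content by CellTiter-Glo luminescence.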
RORgamma inh: ROR gamma (mouse) transcription inhibition. Potency, µM (series often up to 53.6 µM), inactives show at the top dose activity change, negative = inhibition, usual class: inhibitors. hit rate 5.4% among 310,000. Drosophila S2 Gal4-RORgamma UAS-luciferase reporter, 20 h. P51450. AID 2551; also: nearly all actives have a fitted effect of over 60% in size
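Drosophila S2 cells stably expressing Gal4-DBD/mouse RORγ fusion under metallothionein promoter plus UAS-luciferase; compound 1 h, then 700 uM CuSO4 induction for 20 h at ambient temperature; inhibition read as reduced luminescence.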
* = called active by the depositor; u = inconclusive; x = not tested or not shown; ! = a repeat was not active; [ ] = remark or other dose. Calls follow the shape of the dose curve; as a rule, active = well fitted curve in the direction sought with a large enough effect; inconclusive = small, poorly fitted or top-dose-only effect, or another doubt; inactive = no such curve, though single readings can be large; an effect the other way counts as inactive or inconclusive. % is scaled to controls: 0 for no effect and ±100 for the full control effect; potency is read from the fitted curve at half-maximal effect.

SMILES	TDP1 block	TDP1 cell noCPT	VP16 counter	TDP1 cell CPT	RORgamma inh
COC(=O)c1cc(NC(=O)c2c(-c3c(Cl)cccc3Cl)noc2C)ccc1N1CCOCC1	7.7%	-23.3%	7.3%	-24.4%	3.0%
Cc1ccc(NC(=O)C(Cc2c[nH]c3ccccc23)NC(=O)OCC(C)C)cc1 (centres undefined)	7.1%	23.1µM*	x	18.4µM*	x
CCN(CC(=O)Nc1ccc2c(c1)OCCO2)S(=O)(=O)c1cccs1	-3.8%	-24.7%	-18.3%	-4.3%	-8.0%
CCN(C(=S)Nc1cccc2ccccc12)c1ccccc1	x	10.3µM*	x	u	x
O=C(CN(c1ccc(Cl)c(C(F)(F)F)c1)S(=O)(=O)c1ccccc1)N1CCc2ccccc2C1	2.2%[12.3 µM]	16.4µM*	x	u	x
c1ccc(COc2cccc(CNCc3cccnc3)c2)cc1	2.7%	u	10.0%[10 µM]	-23.2%	4.7%
COc1ccc(CN(CCC(C)C)S(=O)(=O)c2ccccc2Br)cc1	-10.2%[56.1 µM]	u	x	u	x
CCCOc1ccc(C(=O)Nc2ccc3c(c2)OCO3)cc1	4.2%	13.0%	0.1%	2.7%	29.6%
CCC(=O)Nc1nonc1-c1nc2ccccc2n1Cc1ccccc1	-1.1%	u	0.9%	u	-42.5%
CCN(CC)c1cc2c(cc1F)c(=O)c(S(=O)(=O)c1cc(C)ccc1C)cn2Cc1ccccc1	1.2%	18.4µM*	x	u	x
CC(C)CC(=O)NC(=S)Nc1ccc(N2CCN(C(=O)c3cccs3)CC2)cc1	5.2%	20.6µM*	6.31µM*	u	7.08µM*
O=C(c1ccncc1)N1CCCC(N2CCN(c3cccc(C(F)(F)F)c3)CC2)C1 (centres undefined)	4.6%	u	-8.4%	16.4µM*	16.9%
NC(=S)Nc1cc(Cl)ccc1Cl	4.1%	13µM*	u	14.6µM*	0.0%
CCC(C)NC(=O)c1ccc(C(=O)c2ccccc2)cc1 (centres undefined)	-1.2%	-0.8%	1.0%	9.7%	42.3%
CCn1cc(CNC(=O)c2cc(Cl)ccc2OC)c(C)n1	3.1%	u	-0.9%	1.3%	3.5%
CC1=Nc2cc(C(=O)NCC3CCCO3)ccc2Sc2ccc(C)cc21 (centres undefined)	1.6%	0.92µM*	5.6%	0.581µM*	-23.1%
O=C(NC1CCCCC1)OCCN1CCN(Cc2ccccc2)CCC1=O	2.7%	x	-0.7%	x	0.7%
O=C(Nc1ccccc1N(C(=O)c1ccco1)S(=O)(=O)c1cccs1)c1ccco1	5.3%	u	-12.2%	u	-19.8%
COc1cccc(-c2nc(NCc3ccccc3)c3ccccc3n2)c1	x	16.4µM*	-29.7%	u	29.5%
CC1(C)CC(=O)C=C(c2ccc(-c3ccc(S(C)(=O)=O)cc3)cc2)C1=O	x	11.6µM*	x	20.6µM*	x
Cc1cccc(-c2nc3ccccc3c(=O)n2NC(=S)N(C)C)c1	5.3%	8.2µM*	-5.7%	9.2µM*	-3.8%
COc1ccc(N/C=C/C(=O)c2ccccc2)cc1	x	u	10µM*	-17.9%	7.94µM*
COc1cc(C2OCC3C(c4ccc(OC5OC(CO)C(O)C(O)C5O)c(OC)c4)OCC23)ccc1O (centres undefined)	-3.8%	-1.8%	-4.6%	1.0%	2.1%
O=C(NC1CCCCC1)C1CCCN(S(=O)(=O)c2cccc3cccnc23)C1 (centres undefined)	1.2%	u	-2.0%	u	u
CCOC(=O)C1(C)CCCCN1C(=O)c1ccc(N(C)C)cc1 (centres undefined)	x	u	x	-27.4%	x
SMILES	TDP1 block	TDP1 cell noCPT	VP16 counter	TDP1 cell CPT	RORgamma inh
CCOC(=O)c1c(NC(=O)c2ccccc2Cl)sc2c1CCCC2	-2.3%	u	x	u	x
COc1ccccc1OCCC(=O)Nc1nc(C)cs1	-0.6%	-11.1%	-3.1%	-28.1%	19.7%
C/C(=N\NC(=S)NC(C)C)c1ccccc1OC(F)F	2.7%	3.26µM*	5.62µM*	2.91µM*	1.78µM*
COCCNC(=O)c1cc(S(=O)(=O)N2CCCCC2)ccc1N1CCOCC1	0.0%	-1.3%	x	11.1%	x
Cc1ccc(C(=O)OCc2nnc(-c3ccccc3)o2)o1	-3.1%	-3.9%	-29.6%	-8.5%	1.5%
Cc1nc(C(F)(F)F)ccc1C(=O)N1CCC1(C)C(=O)NS(=O)(=O)c1cccc(C#N)c1 (centres undefined)	x	7.8%	x	17.6%	x
COc1cccc(N2CCN(c3ncnc4onc(-c5ccc(Cl)cc5)c34)CC2)c1	3.8%	16.4µM*	x	u	x
COc1ccc(-c2n[nH]c(=S)n2/N=C/C=C\c2ccccc2OC)cc1	-0.6%	10.3µM*	u	23.1µM*	3.55µM*
CNc1nc(OC)nc(N(C#N)CN2C(=O)c3ccccc3S2(=O)=O)n1	0.0%	16.4µM*	-20.3%	14.6µM*	-25.8%
C/C(=N\NC(=S)Nc1ccc(C(C)C)cc1)c1ccc2c(c1)OCO2	8.2%	23.1µM*	u	u	6.31µM*
O=C(Nc1cccc(S(=O)(=O)N2CCOCC2)c1)c1cccc(S(=O)(=O)N2CCCCC2)c1	-6.3%	u	x	u	x
Cc1cccc(NC(=O)c2ccc(S(=O)(=O)NCc3ccco3)cc2)n1	-1.2%	u	x	u	x
Cc1ccc(Sc2ncccc2C(=O)NCC(c2ccc(F)cc2)N2CCOCC2)c(C)c1 (centres undefined)	0.4%	u	x	14.6µM*	x
O=C(c1ccco1)N1CCN(CC(=O)N2c3ccccc3CCc3ccccc32)CC1	-5.2%	0.6%	-1.4%	-13.0%	-8.0%
Oc1ccccc1-c1nc2c3ccccc3c3ccccc3c2[nH]1	-5.1%	18.4µM*	-3.0%	20.6µM*	-7.9%
COc1ccc2[nH]c(C(=O)c3ccccc3)cc2c1	8.2%[56.1 µM]	0.15µM*	-11.0%	0.133µM*	-14.8%
CCN(C(=O)N1CCOCC1)c1ccccc1	x	-2.9%	-3.3%	8.0%	-1.7%
CCOC(=O)c1cc(NC(=O)NC2CCCCC2)c(C)nc1C	0.6%[0.0935 µM]	-20.6%	15.8%	-13.4%	-18.6%
COc1ccc(-c2csc(NC(=S)NC(=O)c3ccco3)n2)cc1	2.5%	3.2%	-1.6%	-5.4%	7.08µM*
Cc1ccc(CCNC(=O)c2ccc3nc4ccc(Cl)cc4c(=O)n3c2)cc1	x	-24.8%	7.1%	u	4.3%
COc1ccc(-c2cc(C(F)(F)F)nc(SCCC(=O)NCc3ccccc3)n2)cc1	3.9%	18.4µM*	u	u	-18.6%
COc1ccccc1CNC(=O)Nc1ccc2c(c1)N(C)C(=O)c1ccccc1S2	5.7%	u	x	u	x
Cc1nc2c(OCc3ccc(C(F)(F)F)cc3)cccn2c1N(C)CC1CC1	x	23.1µM*	x	u	x
